Six1-Eya2 inh = qHTS Assay for Inhibitors of the Six1/Eya2 Interaction. AlphaScreen GST-Six1/His-Eya2 binding, biochemical; stronger effect = lower value. activity change, % (test concentration not listed). actives 0.56% (n = 360,000); in the data active means activity change below about -65%; inconclusive means mostly about -30% to -63%
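Compounds are tested against tagged Six1 and Eya2 proteins bridged by glutathione donor and nickel acceptor beads; after a one-hour incubation at 37 °C without light, AlphaScreen emission is recorded.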
PKM2 act = qHTS Assay for Activators of Human Muscle isoform 2 Pyruvate Kinase. purified PKM2, Kinase-Glo ATP luminescence, activation; response scale: 0% is enzyme alone, no compound. Potency, µM (doses to about 57.5 µM), without a hit: top-dose activation, usual class: activators. actives 0.34% (n = 260,000). AID 1631, 2009; further: potency means the concentration at half of the fitted maximal effect; nearly all actives have a fitted effect of over 55% in size
Target sequence (P14618 whole entry, looked up, canonical isoform): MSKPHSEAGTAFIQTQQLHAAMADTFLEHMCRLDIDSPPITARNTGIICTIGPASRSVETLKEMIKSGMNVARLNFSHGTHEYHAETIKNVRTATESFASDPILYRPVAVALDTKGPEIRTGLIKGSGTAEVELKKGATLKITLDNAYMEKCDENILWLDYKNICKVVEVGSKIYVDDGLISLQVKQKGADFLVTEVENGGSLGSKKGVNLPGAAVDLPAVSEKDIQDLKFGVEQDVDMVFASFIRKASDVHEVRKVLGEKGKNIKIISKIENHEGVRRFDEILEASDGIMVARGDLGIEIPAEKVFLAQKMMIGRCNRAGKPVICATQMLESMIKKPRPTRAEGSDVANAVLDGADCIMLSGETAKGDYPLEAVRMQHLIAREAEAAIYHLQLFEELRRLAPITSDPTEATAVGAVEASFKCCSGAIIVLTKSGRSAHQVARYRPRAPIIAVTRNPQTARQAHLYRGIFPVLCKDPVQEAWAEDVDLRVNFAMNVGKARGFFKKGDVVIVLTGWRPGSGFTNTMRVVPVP
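ATP formation by purified human PK-M2, quantified via coupled luciferase luminescence after 1 h at room temperature with 0.1 mM ADP and 0.5 mM PEP final.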
CtBP-E1A inh = qHTS Assay for Inhibitors of the CtBP/E1A Interaction. AlphaScreen GST-E1A/His-CtBP binding, 1536-well; stronger effect = lower value. activity change, % (concentration not given with the values). actives 0.49% (n = 340,000); in the data active means activity change below about -65%; inconclusive means mostly about -30% to -63%
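AlphaScreen with 125 nM GST-E1A and 125 nM His-CtBP (5X stocks) in Tris pH 8.0, 300 mM NaCl, BSA, Tween 20, TCEP. Compounds preincubated 2 h at 37 deg C, then glutathione donor/nickel acceptor beads added for 1 h at 37 deg C in dark.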
RORgamma inh = qHTS for inhibitors of ROR gamma transcriptional activity | Drosophila S2 Gal4-RORgamma UAS-luciferase reporter, 20 h | Potency, µM (top dose mostly 53.6 µM), inactives show at the top dose activity change, negative = inhibition, hits mostly inhibitors | actives 5.4% (n = 310,000) | AID 2551, 2010; further: potency means the concentration at half of the fitted maximal effect; nearly all actives have a fitted effect of over 60% in size
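Stably transfected Drosophila Schneider cells are the test system, with ROR gamma fused to Gal4 and luciferase under UAS control; luminescence is read after 20 hr of 700 uM copper sulfate induction at ambient temperature.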
Gal4-VP16 FLuc = VP16 counterscreen qHTS for inhibitors of ROR gamma transcriptional activity; Drosophila S2 Gal4-VP16 UAS-luciferase, luminescence, 20 h; Potency, µM (top dose mostly 53.6 µM), for inactives: at the top dose activity, negative = inhibition, actives largely listed as inhibitors; actives 3.5% (n = 310,000); AID 2546, 2010;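 further: Gal4-VP16 expression switched on by copper sulfate through the metallothionein promoter; potency means the concentration at half of the fitted maximal effect; nearly all actives have a fitted effect of over 50% in size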
* hit, by the source's call; [ ] = dose if it differs, or a comment. Only some compounds are listed: those with a hit (about 5.6% of all), similar ones and a draw of the others. Unless noted, the call rests on the fitted dose curve; in most records, active means well fitted curve in the direction sought with a large enough effect; inconclusive means small, poorly fitted or top-dose-only effect, or another doubt; inactive means no such curve, though single readings can be large; an effect the other way counts as inactive or inconclusive. On the % scale 0 is the no-effect control and ±100 the full control effect.

How did COc1ccc(NC(=S)N(CCCN2CCOCC2)C(C)c2cc3cccc(OC)c3o2)cc1 (stereo not drawn) do in these assays?
Six1-Eya2 inh: -14; PKM2 act: 11%; CtBP-E1A inh: -4; RORgamma inh: -2%; Gal4-VP16 FLuc: -8%[10 µM]

Results for CN(CC(=O)Nc1ccccc1C(F)(F)F)C(=O)c1cc([N+](=O)[O-])ccc1N1CCOCC1 ?
Six1-Eya2 inh: 5; PKM2 act: 1%; CtBP-E1A inh: 0; RORgamma inh: -6%; Gal4-VP16 FLuc: 8%

How did Cc1[nH]c2ccc(C(=O)OCC(=O)NC3(C#N)CCCCC3)cc2c1C do in these assays?
Six1-Eya2 inh: -8; CtBP-E1A inh: -9

How did Cc1cccc(-c2n[nH]c(=S)n2/N=C/c2ccc(C)s2)c1 do in these assays?
Six1-Eya2 inh: 24; PKM2 act: -1%; CtBP-E1A inh: 5; RORgamma inh: 11µM*; Gal4-VP16 FLuc: 5.6µM*

What do the screens show for `Cc1ccc(NC(=O)CCl)cc1S(=O)(=O)N1CCCCCC1`?
Six1-Eya2 inh: -1; PKM2 act: 4%; CtBP-E1A inh: -14; RORgamma inh: 11µM*; Gal4-VP16 FLuc: inconclusive

Results for CCNc1nnc(CSc2nc3ccccc3s2)s1 ?
Six1-Eya2 inh: 1; PKM2 act: 21%; CtBP-E1A inh: 2; RORgamma inh: -45%; Gal4-VP16 FLuc: inconclusive

What do the screens show for `COC(=O)C1CCN(C(=O)C2CCN(C(=O)[C@@H](NS(=O)(=O)c3ccc(C)cc3)C(C)C)CC2)CC1`?
Six1-Eya2 inh: 4; PKM2 act: -3%; CtBP-E1A inh: 2; RORgamma inh: 1.1µM*; Gal4-VP16 FLuc: inconclusive

What do the screens show for `C[C@H]1CCCCO[C@@H](CN(C)S(=O)(=O)c2ccc(F)cc2)[C@@H](C)CN([C@@H](C)CO)C(=O)c2cc(NC(=O)Nc3ccc4c(c3)OCO4)ccc2O1`?
Six1-Eya2 inh: 7; CtBP-E1A inh: -9

Results for COc1cc(NS(=O)(=O)c2cc3c(cc2C)NC(=O)CO3)cc(OC)c1 ?
Six1-Eya2 inh: -1; PKM2 act: 7.1µM*; CtBP-E1A inh: -3; RORgamma inh: 25%; Gal4-VP16 FLuc: -12%

Results for O=c1cc2c(=O)oc3cc(O)c(O)oc3c2c(O)c1O ?
Six1-Eya2 inh: -78*; PKM2 act: -7%; CtBP-E1A inh: -23; RORgamma inh: -27%; Gal4-VP16 FLuc: -21%

How did CCCC(=O)c1ccc2c(c1)OCCO2 do in these assays?
Six1-Eya2 inh: 3; PKM2 act: -2%; CtBP-E1A inh: 0; RORgamma inh: 44%; Gal4-VP16 FLuc: inconclusive

Results for COc1ccc(C(=O)NC(=S)Nc2ccc([N+](=O)[O-])cc2C)cc1OC ?
Six1-Eya2 inh: -4; PKM2 act: 6%; CtBP-E1A inh: 1; RORgamma inh: 16µM*; Gal4-VP16 FLuc: inconclusive

Results for CC(Oc1cccc(Cl)c1)C(=O)Nc1nc(-c2ccccn2)cs1 (stereo not drawn) ?
Six1-Eya2 inh: inconclusive; CtBP-E1A inh: -74*

Results for Cc1cc(C(=O)Nc2nc3c(s2)CCCC3)cs1 ?
Six1-Eya2 inh: -6; PKM2 act: -13%; CtBP-E1A inh: -7; RORgamma inh: inconclusive; Gal4-VP16 FLuc: 6.3µM*

How did CC(C)c1ccc(/C=N/n2c(-c3ccccc3)n[nH]c2=S)cc1 do in these assays?
Six1-Eya2 inh: 1; PKM2 act: -1%; RORgamma inh: 4µM*; Gal4-VP16 FLuc: 3.2µM*

What do the screens show for `Cc1nc(Nc2nc3ccccc3o2)nc2c1CCC2`?
Six1-Eya2 inh: 6; PKM2 act: -33%; CtBP-E1A inh: -3; RORgamma inh: 2.8µM*; Gal4-VP16 FLuc: 6.3µM*

What do the screens show for `COc1ccc(N(CC(=O)O)S(=O)(=O)c2ccc(C)cc2)cc1Cl`?
Six1-Eya2 inh: 2; PKM2 act: -5%; CtBP-E1A inh: 1; RORgamma inh: -29%; Gal4-VP16 FLuc: 4%

What do the screens show for `O=C(COc1ccccc1)NNC(=O)c1ccc(Cl)cc1`?
Six1-Eya2 inh: 1; CtBP-E1A inh: 0

How did COc1cc(/C=C(\CC(=O)O)c2nc3ccccc3s2)ccc1OCC(=O)Nc1ccccc1F do in these assays?
Six1-Eya2 inh: -23; CtBP-E1A inh: inconclusive

What do the screens show for `CC(C)(C)n1ncc2c(=O)n(CC(=O)OCc3ccccc3)cnc21`?
Six1-Eya2 inh: 12; PKM2 act: -1%; CtBP-E1A inh: 3; RORgamma inh: 8.9µM*; Gal4-VP16 FLuc: 1.6µM*

Results for COc1cc(Cl)ccc1OCc1cc(C(=O)N2CCN(C)C(=O)[C@@H]2C)no1 ?
Six1-Eya2 inh: -1; CtBP-E1A inh: -1

Results for Oc1ccccc1/C=N/Nc1nccnc1Cl ?
Six1-Eya2 inh: -92*; PKM2 act: -29%; CtBP-E1A inh: -94*; RORgamma inh: 13µM*; Gal4-VP16 FLuc: inconclusive

Results for COc1ccc(-n2c(COc3ccccc3)n[nH]c2=S)cc1 ?
Six1-Eya2 inh: 1; PKM2 act: -3%; CtBP-E1A inh: -1; RORgamma inh: 7.1µM*; Gal4-VP16 FLuc: -11%

Results for CC1(CCc2ccccc2)NC(=O)N(CC(=O)Nc2ccc(OC(F)F)cc2)C1=O (stereo not drawn) ?
Six1-Eya2 inh: 1; CtBP-E1A inh: 6

What do the screens show for `CNc1c(NC(=O)c2ccc3c(c2)OCO3)c(=O)oc2ccccc12`?
Six1-Eya2 inh: 13; CtBP-E1A inh: -1; RORgamma inh: 4%; Gal4-VP16 FLuc: -4%

How did O=S(=O)(O)c1cc(I)c(O)c2ncccc12 do in these assays?
RORgamma inh: inconclusive; Gal4-VP16 FLuc: -1%

What do the screens show for `Cc1cc(N2CCCC2=O)ccc1S(=O)(=O)NC1CCCCC1`?
Six1-Eya2 inh: 7; PKM2 act: 9%; CtBP-E1A inh: 5; RORgamma inh: inconclusive; Gal4-VP16 FLuc: inconclusive

What do the screens show for `CCOC(=O)N1CCN(S(=O)(=O)c2ccc(C(=O)Nc3nnc(C)o3)cc2)CC1`?
Six1-Eya2 inh: inconclusive; PKM2 act: 1%; CtBP-E1A inh: -7; RORgamma inh: inconclusive; Gal4-VP16 FLuc: inconclusive

Results for NC1=NC(=O)/C(=C/C=C/c2cccs2)S1 ?
Six1-Eya2 inh: -20; CtBP-E1A inh: -18

What do the screens show for `COc1ccc(/C=N/Nc2nnc(C)n2N)cc1OC`?
Six1-Eya2 inh: inconclusive; PKM2 act: 3%; CtBP-E1A inh: 0; RORgamma inh: 11µM*; Gal4-VP16 FLuc: inconclusive

What do the screens show for `O=C(CC1SC(=O)N(c2ccccc2)C1=O)Nc1ccc(Cl)cc1` (stereo not drawn)?
Six1-Eya2 inh: -8; PKM2 act: 10%; CtBP-E1A inh: -18; RORgamma inh: 16µM*; Gal4-VP16 FLuc: -6%
